In the library only some 1.8% were active in any assay of this set; here they are far more common.
BaF3 tox: parental Ba/F3 viability inhibition as JAK2V617F counter-screen; 220,000 compounds, 1.1% hits; AID 1486; inhibition, % at 5.6 µM; CellTiter-Glo ATP luminescence;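 active = inhibition above a per-campaign cutoff, the mean inhibition of all tested compounds plus 3 SD, cut at about 27% in these data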;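 also: 0% = DMSO wells and 100% = JAK Inhibitor I control wells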
KLF5 inhibitor: inhibitors of KLF5 expression | DLD-1 KLF5 promoter-luciferase reporter, luminescence | inhibition, % at 5 µM | 290,000 compounds, 0.23% hits | AID 1700;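 active = inhibition above a per-plate limit of that plate's mean compound inhibition plus 3 SD, cut at about 60% in these data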;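 also: 0% = DMSO wells and 100% = LY294002 at 200 µM; higher means less KLF5 promoter-driven luciferase light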
APP 5UTR inh: APP translation inhibition; SH-SY5Y APP 5'UTR-luciferase reporter, luminescence; inhibition, % at 2 µM; 190,000 compounds, 0.82% hits; AID 1285;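 active = inhibition above a set limit, derived from the sample mean plus 3 SD, cut at about 45% in these data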
Ba/F3 V617F tox: loss of viability in JAK2V617F-driven Ba/F3 cells. Ba/F3 EpoR-JAK2V617F viability, ATP luminescence. inhibition, % at 5.6 µM. 220,000 compounds, 1.1% hits. AID 1446;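 active = inhibition above the campaign mean plus 3 SD over all tested compounds, cut at about 24% in these data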;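 also: cytokine-independent growth of Ba/F3 cells driven by EpoR plus mutant JAK2; 0% = DMSO-treated cells and 100% = JAK inhibitor I control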
IEC-6 tox: kills IEC-6 intestinal cells in KLF5 counter-screen. IEC-6 cytotoxicity, luminescence viability. inhibition, % at 5 µM. 290,000 compounds, 0.78% hits; in the data active = inhibition above about 22%;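 also: 0% = plate median of test compound wells and 100% = cytotoxic reference compound wells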
Numbers without * were called inactive; / = no result shown.

SMILES | BaF3 tox | KLF5 inhibitor | APP 5UTR inh | Ba/F3 V617F tox | IEC-6 tox
NNC(=O)C1CCCN1S(=O)(=O)c1ccc(Cl)cc1 (stereo unspecified) | 58* | -19 | 24 | -3 | -6
CCCn1ncc(CN2CCC(n3nccc3NC(=O)CCc3ccccc3)CC2)c1C | / | -1 | / | / | 1
N#C/C(=C/c1ccc(N2CCOCC2)o1)c1ccc(Br)cc1 | 62* | 10 | 10 | 58* | -1
COc1ccc(OC)c(-c2csc(NC(=O)c3ccc(OCC4CCCO4)cc3)n2)c1 (stereo unspecified) | 30* | -5 | -44 | 3 | -4
CCOc1ccccc1CNC(=O)c1ccc(NC(=O)C2=CSCCO2)cc1 | / | -35 | / | / | 1
O=C(COc1ccccc1[N+](=O)[O-])N/N=C/C=C/c1ccco1 | 95* | -15 | -15 | 3 | -5
COc1ccccc1NC(=O)CN1C(=O)CSC(C)C1=O (stereo unspecified) | 3 | -11 | -1 | 1 | -12
CC(C)OCCCNC(=O)CN1C(=O)c2cccc3cccc1c23 | / | -46 | / | / | -3
CCN(CC)C1=CC(=[N+]2CCCC2)CC(C)(C)C1 | 63* | -15 | -1 | 74* | 6
COc1ccc(NC(=O)CN2C(=O)NC(c3ccccc3)(c3ccccc3)C2=O)cc1OC | / | -9 | / | / | -8
CC(C)CC1CCCCC1OC(=O)C[N+]1(C)CCCCC1 (stereo unspecified) | 63* | -1 | -25 | 57* | 0
CC(=O)n1c2ccccc2c2ccccc21 | 5 | -27 | 4 | 1 | -11
CCCc1cc(=O)oc2cc(OC(C)C(=O)NC3CC(C)(C)NC(C)(C)C3)ccc12 (stereo unspecified) | / | -15 | / | / | -7
COc1ccc(CC(=O)N/N=C/c2c(C)n(C)c3ccccc23)cc1OC | 1 | 22 | / | 4 | 14
CCC(=O)N1CCN(c2ccccc2NC(=O)Cc2ccccc2)CC1 | 1 | -4 | -16 | -3 | 4
Cc1cc2ccccn2c1C(=O)c1cccc([N+](=O)[O-])c1 | 4 | -6 | -10 | 0 | 6
COc1ccc2c(c1)c(CC(=O)Nc1ccc(C(C)=O)cc1)c(C)n2C(=O)c1ccc(Cl)cc1 | 6 | -22 | -3 | 1 | -2
CCN(CC)C(=O)c1ccc(/C=C/c2c[nH]c3ccccc23)[n+](C)c1 | 0 | -24 | -2 | -3 | -1
CCOc1ccc(CN(CC)C(=O)c2ccc3c(c2)[nH]c(=O)c(=O)n3CC)cc1OC | / | -21 | / | / | -6
CC1=C(Sc2nc3ccccc3[nH]2)C(=O)NC(C)(C)C1 | -1 | 4 | 48* | -2 | -5
CC(=O)c1c(COC(=O)c2ccc(F)cc2)nc2ccccc2[n+]1[O-] | -9 | -4 | / | 3 | -2
O=C(NC(Cc1ccccc1)C(=O)O)/C(=C\c1ccccc1F)NC(=O)c1ccccc1 (stereo unspecified) | 3 | -10 | 17 | -2 | -3
CCCC(=O)NC(c1ccc2c(c1)OCO2)c1cc(Cl)c2cccnc2c1O (stereo unspecified) | -1 | 15 | 75* | -5 | -9
COc1ccc(CCNC(=S)N2CCC(C(=O)c3ccc(F)cc3)CC2)cc1OC | -2 | -10 | 48* | -3 | 5
CC(=O)/C(N=Nc1c(C)n(C)n(-c2ccccc2)c1=O)=C(\C)O | -2 | -24 | 79* | -1 | -4
SMILES | BaF3 tox | KLF5 inhibitor | APP 5UTR inh | Ba/F3 V617F tox | IEC-6 tox
Oc1ccc(CN2CCN(c3ccccc3)CC2)c2cccnc12 | 5 | -1 | -7 | 0 | 0
Cc1ccccc1NC(=O)/C=C/c1ccc([N+](=O)[O-])s1 | 55* | 2 | 90* | 80* | 14
Cc1ccc2c(CN(C)Cc3cccc(F)c3)cc(=O)oc2c1 | / | -103 | / | / | 14
Cc1cc(C(=O)CSc2nc(N)cc(=O)[nH]2)c(C)n1-c1ccc(OC(F)F)cc1 | 52* | -13 | 5 | 40* | -2
Oc1c(N=NC(=S)Nc2ccccc2F)c2ccccc2n1Cc1ccccc1Cl | 5 | -11 | 17 | 3 | -1
CCCCNC(=O)NC1(C(F)(F)F)Oc2ccccc2O1 | 4 | -11 | 14 | 7 | -3
Cc1csc(NC(=O)C(C)N2C(=O)c3ccccc3S2(=O)=O)n1 (stereo unspecified) | / | -4 | / | / | 3
O=C(Nc1ccncc1)C1CCN(S(=O)(=O)c2ccccc2C(F)(F)F)CC1 | / | -2 | / | / | 6
CC(=O)Nc1cc2ccccc2oc1=O | 5 | -16 | -12 | -2 | -4
Cc1sc2nc(CN(Cc3cccs3)C(=O)C3CC3)[nH]c(=O)c2c1C | 86* | -25 | 11 | 11 | -7
Cc1nc2ccc(NS(=O)(=O)c3ccc4c(c3)OCCO4)cc2s1 | 53* | -41 | -11 | 42* | 14
CCOC(=O)c1sc(-c2ccc(Cl)cc2Cl)nc1O | -1 | -17 | / | -4 | 3
CN(C)S(=O)(=O)c1ccc(NC(=O)N2CCN(c3cccc(C(F)(F)F)c3)CC2)cc1 | 11 | 24 | 0 | 4 | 4
COc1nnc(-c2ccc(N3CCCCC3)c(N)c2)c2ccccc12 | 46* | -9 | -18 | 37* | 6
c1ccc2c(c1)N1CCCN=C1N2CCN1CCCCC1 | 1 | -20 | 19 | 1 | 6
O=C(NCc1cccnc1)Nc1ccccc1C(F)(F)F | / | -24 | / | / | 3
Cc1cc(N/N=C/c2c(O)ccc3ccccc23)nc(-c2ccccc2O)n1 | 0 | -5 | 58* | -2 | -5
O=C1CC(c2cc(F)ccc2F)c2cc3c(cc2N1)CCC3 (stereo unspecified) | 2 | -21 | 84* | 3 | 17
CC1(C)CC(=O)C2=C(C1)N(CC1CCCO1)C(=O)NC2(C(F)(F)F)C(F)(F)F (stereo unspecified) | 38* | -14 | 7 | -2 | -2
On1onc2c3cc(-c4ccccc4)nc3ccc21 | 97* | -3 | 61* | 100* | 3
CNC(=S)NNC(=O)c1cc(C(C)(C)C)nn1Cc1ccc(F)cc1 | -4 | -11 | / | -1 | 3
Cn1cnc([N+](=O)[O-])c1S(=O)(=O)c1cccc(Cl)c1 | 102* | -4 | 9 | 86* | 68*
Cn1cc(CN2C[C@H]3CC[C@H]2C3)c(-c2ccccc2F)n1 | 31* | -1 | 9 | 55* | 10
Oc1c(CN2CCN(c3ccccn3)CC2)cc(Cl)c2cccnc12 | 4 | 2 | 78* | -2 | -5
C=CCn1cc(/C=N/Nc2nc3ccccc3[nH]2)c2ccccc21 | 3 | -31 | -40 | 1 | 23*
SMILES | BaF3 tox | KLF5 inhibitor | APP 5UTR inh | Ba/F3 V617F tox | IEC-6 tox
CCOC(=O)c1cc2c(ccn2-c2ccc(F)cc2)n1CC(=O)NC(C)(C)C | 90* | 11 | -3 | 5 | 9
CN1/C(=C\C=N\NC(=O)c2cccnc2)C(C)(C)c2ccccc21 | 43* | -6 | 19 | 38* | 1
Cc1ccc(C(=O)c2cc([N+](=O)[O-])ccc2N2CCOCC2)cc1 | 5 | 10 | 93* | 5 | 2
COc1ccc(-n2cc(CN3CCCC3)c(-c3cccc(F)c3)n2)cc1 | 1 | -21 | -5 | -2 | 8
COc1ccccc1CCC(=O)Nc1ccc2c(c1)CN(Cc1ccc(C)o1)CC2 | / | -13 | / | / | 8
CCOc1cc(/C=N/N=C(\N)c2nonc2N)cc(Br)c1OCc1cccc2ccccc12 | 5 | -18 | -24 | 5 | 5
COc1ccc(N=Nc2ccc(O)c3ncccc23)cc1 | 4 | -13 | / | -3 | 10

From PubChem BioAssay
